The values that follow come from PubChem BioAssay (EPA / NIEHS).

Activity calls are given as the source filed them. How the source made its calls: active means hit-call score of the fitted dose curve at least 0.9, where 1 is the maximum; inactive means score below 0.9.

The nature of the assay: CCTE_Shafer_MEA_dev_per_network_spike_spike_number_mean: CCTE's Neural Network Formation Assay for Mean Number of Spikes in a Network Spike, Shafer Lab (AID 2284053).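 On AC50: fitted as decrease in spikes per network spike relative to DMSO.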 The method, boiled down: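 First, rat cortical cells (1.5 x 10^5/well) were seeded onto MEA wells; second, dosing began at plating and was refreshed on DIV 5 and 9; finally, network-spike spike counts across DIV 5–12 were summarized as AUC.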
As for `O=C1CCC(N2C(=O)c3ccccc3C2=O)C(=O)N1` (stereo not given), the call was inactive.
`CCC(C)(C)C(=O)O[C@H]1C[C@@H](C)C=C2C=C[C@H](C)[C@H](CC[C@@H]3C[C@@H](O)CC(=O)O3)[C@H]21`: the AC50 (in general, the midpoint of the concentration-response curve, whichever way the signal moves) is 1.1 µM (active).
Take `NC(=O)NO`: the molecule was called inactive.
Take `COc1ccc(-n2nc(C(F)F)cc2-c2ccc(S(C)=O)cc2)cc1` (stereo not given): the molecule was called inactive.
On to `CNCc1ccc(NC(=O)c2c[nH]c3c2C(=O)CCC3)cc1`, for which the AC50 was 2.49 µM (active).
As for `Nc1nc2ncc(CNc3ccc(C(=O)N[C@@H](CCC(=O)O)C(=O)O)cc3)nc2c(=O)[nH]1`, the molecule was classed as inactive.
The same measure, in the same setting: under `CC[C@H]1OC(=O)[C@H](C)[C@@H](O[C@H]2C[C@@](C)(OC)[C@@H](O)[C@H](C)O2)[C@H](C)[C@@H](O[C@@H]2O[C@H](C)C[C@H](N(C)C)[C@H]2O)[C@](C)(O)C[C@@H](C)C(=O)[C@H](C)[C@@H](O)[C@]1(C)O` stands “inactive”.
With `CC[C@H](C)C(=O)O[C@H]1C[C@@H](C)C=C2C=C[C@H](C)[C@H](CC[C@@H]3C[C@@H](O)CC(=O)O3)[C@H]21`, the AC50 was 2.22 µM (active).
Consider `O=P(OC(CCl)CCl)(OC(CCl)CCl)OC(CCl)CCl`, for which the molecule was classed as inactive.
For the molecule `Cn1c(=O)c2c(ncn2C)n(C)c1=O`, the outcome was inactive.
